molecular target: Solute carrier family 2, facilitated glucose transporter member 1 (Homo sapiens) (UniProt P11166); test: ST_JUDE_LEISH: Cytotoxicity at 2uM final concentration against transgenic Leishmania Mexicana promastigotes LmGLUT1 that are glucose transport deficient and complemented with the human glucose transporter GLUT1. Activity is measured by DNA content using SYBR green in vitro; assay type: functional
Sequence (P11166 whole entry): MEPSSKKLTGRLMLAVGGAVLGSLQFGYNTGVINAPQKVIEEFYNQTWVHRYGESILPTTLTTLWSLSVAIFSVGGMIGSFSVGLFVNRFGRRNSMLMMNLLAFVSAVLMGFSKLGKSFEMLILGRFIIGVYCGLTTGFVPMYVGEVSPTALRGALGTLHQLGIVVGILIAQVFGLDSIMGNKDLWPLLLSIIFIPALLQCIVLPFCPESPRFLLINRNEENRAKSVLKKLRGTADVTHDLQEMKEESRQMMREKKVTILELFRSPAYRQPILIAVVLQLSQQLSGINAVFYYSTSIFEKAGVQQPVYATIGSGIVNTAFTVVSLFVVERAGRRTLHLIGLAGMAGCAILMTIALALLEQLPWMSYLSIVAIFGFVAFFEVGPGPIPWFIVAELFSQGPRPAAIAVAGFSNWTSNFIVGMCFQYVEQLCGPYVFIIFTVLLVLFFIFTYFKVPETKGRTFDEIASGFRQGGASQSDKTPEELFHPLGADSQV

Compound | inhibition [%]
CCOc1ccc2[nH]c(C)cc(=NN=Cc3cccnc3)c2c1 | 8.63
Cc1ccc2nc3ccccc3c(NCCN3CCN(C)CC3)c2c1 | 39.1
COc1cc(NC(=O)c2cccs2)c(C(=O)NCc2ccc(C)cc2)cc1OC | 5.62
COc1cccc(NC(=O)NC2CCN(c3ccnc(Nc4cc(OC)c(OC)c(OC)c4)n3)C2)c1 (stereo not given) | 1.18
COCCNc1nc(N2CCC(CNC(=O)c3ccc(-c4ccc(C(=O)N(C)C)cc4C)cc3)CC2)nc2cc(OC)c(OC)cc12 | -0.42
Cc1[nH]c(C)c(-c2ccc(-c3ccc(OC(F)(F)F)cc3)nc2)c(=O)c1Br | 9.71
COc1ccc(OCc2ccccn2)c(C2CCN(CCCCNC(=O)c3ccc(NC(=O)c4ccc(Cl)cc4)cc3)CC2)c1 | 1.01
CCCCOc1ccc(N2C(N)=NC(N)=NC2(C)C)cc1 | 2.55
C[C@H](Cc1ccc(CCc2ccc(C[C@@H](C)NC[C@H](O)c3cccc(Cl)c3)cc2)cc1)NC[C@H](O)c1cccc(Cl)c1 | 59.1
COc1ccccc1N(C)CCNc1cc(C)nc(Nc2ccccc2)n1 | 11.5
COc1ccc(C(=O)Nc2cc(Cl)c3c(c2)C2CCCN2CC3)cc1C(F)(F)F (stereo not given) | 3.22
CC(=O)c1ccc(Nc2c(C(N)=O)cnc3cc(-c4c(C)noc4C)ccc23)cc1 | 8.14
CCn1c(C(C)C)cc2c3c(N)nc(N)nc3ccc21 | 50.6
N#Cc1ccc(-c2ccc(C(=O)NCCCCN3CCC(c4cn(CCO)c5ccccc45)CC3)cc2)cc1 | -0.57
COc1ccc(C(C(=O)NC2CCN(C[C@H](O)c3ccnc4ccc(OC)cc34)CC2)N2CCc3ccccc3C2)cc1 (stereo not given in full) | 2.66
CNCCNCc1ccc(-c2ccc(-c3nc4cccc(C)c4[nH]3)cc2)cc1 | 5.52
COc1cc(C)nc2ccc(NC(=O)Nc3ccc([N+](=O)[O-])cc3C)cc12 | 3.91
CCCCCCn1c(Sc2ccc(C#N)c([N+](=O)[O-])c2)nnc1-c1ccc(N(C)C)cc1 | 17.6
CCOc1ccc(-n2nc3c(Cl)nnc(-c4ccccc4)c3c2-c2ccccc2)cc1 | 4.48
O=[N+]([O-])c1cccc(CNC2CCN(Cc3ccc4ccccc4c3)CC2)c1 | 19

Compound | inhibition [%]
O=C(Nc1cccc(-c2cc(-c3c(Cl)cccc3Cl)no2)c1)c1cncc(-c2cccs2)c1 | 16
COc1ccc(NC(=O)NC2CCN(c3ccnc4cc(Cl)ccc34)C2)cc1 (stereo not given) | 4.89
Cc1cc2nc(-c3ccc(C(=O)NCc4cccc(C(F)(F)F)c4)cc3)[nH]c2cc1C | -0.3
CC(=O)Nc1ccc(NC(=O)c2cc(-c3cc(Cl)ccc3O)n[nH]2)cc1 | -0.41
CNc1nc(N/N=C/c2cc3c(cc2[N+](=O)[O-])OCO3)nc(Nc2cccc(C(F)(F)F)c2)n1 | 6.24
c1ccc2[nH]c(-c3ccc(-c4ccc(CN5CCC(N6CCCCC6)CC5)cc4)s3)nc2c1 | 0.72
N#CCCN1CCN(Cc2cccc(-c3ccc(-c4nc5cc(F)ccc5[nH]4)cc3)c2)CC1 | 4.34
O=[N+]([O-])c1ccc(C=NNc2nc3ccccc3[nH]2)cc1 | -0.91
Fc1cccc(COc2ccc(Nc3ncnc4ccc(-c5nnc(C(F)(F)F)o5)cc34)cc2Cl)c1 | 4.63
O=C(Nc1ccc(Cl)c(Cl)c1)N1CCc2cc3nccc(N4CCN5CCC[C@H]5C4)c3cc21 | 3.24
CSc1nccc(-c2ccc3ccnc(N)c3c2)n1 | 11.2
COc1cc(SC)c(Br)cc1-c1nc2ccncc2[nH]1 | 3.09
O=C(Nc1ccc(OC2CCN(Cc3ccco3)C2)c(Cl)c1)c1ccc2ncccc2c1 (stereo not given) | 0.4
CCCN(CCC)C(=O)c1cc(C(=O)N[C@@H](Cc2ccccc2)[C@H](O)CNC(C)(C)c2cccc(OC)c2)cc(N2CCCCS2(=O)=O)c1 | 1.96
Cc1cc(NCCc2cccc(F)c2)nc(NC(=N)Nc2cccc(C(F)(F)F)c2)n1 | 3.82
CCCCCn1c(Sc2ccc(C#N)c([N+](=O)[O-])c2)nnc1-c1cccs1 | 2.86
COc1cc2nc(N3CCC(CNC(=O)c4ccc(-c5ccc(C(=O)N(C)C)cc5O)cc4)CC3)nc(N)c2cc1OC | 0.58
CC(C)(C)c1cc(Cl)cc(C(=O)Nc2cc([N+](=O)[O-])ccc2Cl)c1O | 5.8
CCOc1ncccc1CN1CCC(N2CCc3cc(NC(=O)c4cc(C)on4)ccc32)C1 (stereo not given) | -0.44
Cc1[nH]c(C)c(-c2ccc(-c3ccc(C(F)(F)F)cc3C(F)(F)F)nc2)c(=O)c1Br | -0.49
